Screens as filed in PubChem.
Compounds with a hit are over-represented: about 12% of the library has one in this group of screens.
Pf growth 96h: Primary qHTS for delayed death inhibitors of the malarial parasite plastid, 96 hour incubation; 320,000 tested, 6.9% active; Potency, µM (titrated, usually from 28.7 µM), usual class: inhibitors; P. falciparum luciferase reporter growth, 96 h; AID 504834, 2011
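96 h incubation, 37 C, 5% CO2, of luciferase-reporter P. falciparum-infected RBCs (2% hematocrit, 0.05% parasitemia final) with test compounds; endpoint luminescence.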
NS1 inh: qHTS Assay for Inhibitors of Influenza NS1 Protein Function. AID 2326, 2010. 270,000 tested, 0.4% active. Potency, µM (top dose mostly 46.1 µM); calls by dose curve; also: actives are rising curves; nearly all actives have a fitted effect of over 50% in size
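Growth recovery, yeast-based: influenza A NS1 expressed in S. cerevisiae causes slow growth, and suppressors are detected by OD600. The parent strain without NS1 is used as positive control.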
HCV inh: qHTS Assay for Inhibitors of Hepatitis C Virus (HCV). Huh7.5.1 HCVcc-Cre infection, luciferase reporter, 44 h. Potency, µM (highest dose often 41.8 µM), hits mostly inhibitors. 340,000 tested, 3.4% active
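1,000 cells/well; 4 h culture; + compound; + HCVcc-Cre (~0.5 moi); 44 h; luciferase substrate, RT 15 min; read 15 sec.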
Pf growth 48h: Primary qHTS for delayed death inhibitors of the malarial parasite plastid, 48 hour incubation. 310,000 tested, 5.9% active. Potency, µM (series often up to 28.7 µM), most hits filed as inhibitors. AID 504832, 2011. P. falciparum luciferase growth in erythrocytes, 48 h
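First compound was added to culture medium, then infected red cells at 0.1% parasitemia and 2% hematocrit (final). After incubation at 37 C under 5% CO2, luciferase detection reagent was dispensed and light output recorded.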
SARS PLP yeast: qHTS of Yeast-based Assay for SARS-CoV PLP; 330,000 tested, 0.19% active; Potency, µM (highest dose often 32.9 µM), hits mostly activators; S. cerevisiae expressing SARS-CoV PLpro, growth rescue; AID 485353, 2010; calls by dose curve; also: nearly all actives have a fitted effect of over 55% in size
AMA1 RON2 block: qHTS for Inhibitors of AMA1-RON; Towards Development of Antimalarial Drug Lead: Primary Screen. Plasmodium falciparum AMA1 (3D7) - RON2 peptide interaction. AlphaScreen AMA1-biotinylated RON2 peptide binding. Potency, µM (doses to about 58.2 µM), most hits filed as inhibitors. 360,000 tested, 0.2% active; also: nearly all actives have a fitted effect of over 45% in size
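AMA1 (3D7) with his tag at 25 nM final met compounds first, then biotinylated RON2 peptide at 25 nM; detection used donor plus acceptor beads, 10 µg/mL apiece, read by AlphaScreen after 30 min at room temperature.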
Large screens that a line does not name were inactive. Unless noted, calls follow the shape of the dose curve; as a rule, active = well fitted curve in the direction sought with a large enough effect; inconclusive = small, poorly fitted or top-dose-only effect, or another doubt; inactive = no such curve, though single readings can be large; an effect the other way counts as inactive or inconclusive.

O=C(O)c1ccc(Nc2c3ccccc3nc3ccccc23)cc1	Pf growth 48h 2.1µM
O=[N+]([O-])c1ccc(N2CCOCC2)cc1NC(c1ccccc1)c1ccccc1	Pf growth 96h 2.1µM, HCV inh inconclusive, Pf growth 48h inconclusive, AMA1 RON2 block inconclusive
CCCNC(=O)C1(C)CCCN(C(=O)c2ccccc2F)C1 (configuration not stated)	none (no result: Pf growth 96h, NS1 inh, HCV inh, Pf growth 48h, SARS PLP yeast)
N#CC1(NC(=O)CSc2nnc3n2CCCCC3)CCCCC1	none (no result: Pf growth 96h, NS1 inh, Pf growth 48h)
Cc1onc(-c2ccccc2Cl)c1C(=O)NNC(=O)c1cccc(F)c1	none
COc1ccc(-n2nc(C(=O)NCc3ccco3)c3ccccc3c2=O)cc1	Pf growth 96h 3.3µM (no result: Pf growth 48h)
O=C(CN1C(=O)COc2ccc(Cl)cc21)NC1CC1	Pf growth 96h inconclusive
CCNc1nc(NC(C)C)nc(Oc2ccc(OCc3ccccc3)nn2)n1	Pf growth 48h inconclusive
CCN(CC)c1ccc(NC(=O)c2ccc3c(c2)c(C)c(C)n3C)cc1	Pf growth 96h inconclusive, HCV inh inconclusive, Pf growth 48h inconclusive, AMA1 RON2 block 7.9µM (no result: NS1 inh)
COCCCN(C(=O)CCOc1ccc(C(C)(C)C)cc1)c1c(N)n(Cc2ccccc2)c(=O)[nH]c1=O	Pf growth 96h inconclusive, Pf growth 48h 13µM (no result: NS1 inh)
CCCCC(c1nnnn1Cc1ccco1)N1CCN(c2nc3ccccc3s2)CC1 (configuration not stated)	HCV inh inconclusive, Pf growth 48h 9.3µM (no result: Pf growth 96h)
Cc1[nH]c2ccccc2c1C(=O)C(C)OC(=O)c1ccc([N+](=O)[O-])o1 (configuration not stated)	Pf growth 96h inconclusive, HCV inh inconclusive, Pf growth 48h 3.29µM (no result: NS1 inh)
COc1ccc(NC(=S)NC(NC(=O)C(C)C)C(Cl)(Cl)Cl)c([N+](=O)[O-])c1 (configuration not stated)	Pf growth 48h 2.6µM
COc1cccc(N=C2SC(CC(=O)Nc3ccccc3)C(=O)N2Cc2ccccn2)c1 (configuration not stated)	Pf growth 96h inconclusive, Pf growth 48h inconclusive (no result: NS1 inh)
COc1ccc([N+](=O)[O-])cc1NC(=S)NC(NC(=O)Cc1ccc(OC)c(OC)c1)C(Cl)(Cl)Cl (configuration not stated)	HCV inh 7.9µM, Pf growth 48h inconclusive
Cc1cc(N/N=C/c2cccc(Cl)c2)nc(NCc2ccccc2)n1	Pf growth 96h inconclusive, HCV inh 13µM, Pf growth 48h 0.83µM
O=C1SCCN1N=Cc1ccc([N+](=O)[O-])o1	HCV inh 22µM (no result: Pf growth 96h, NS1 inh, Pf growth 48h, SARS PLP yeast)
COc1ccccc1N=c1scc(-c2ccc3c(c2)NC(=O)CO3)n1CC1CCCO1 (configuration not stated)	HCV inh inconclusive, Pf growth 48h inconclusive (no result: Pf growth 96h)
Cc1ccc(NC(=O)COc2ccccc2C(N)=O)cc1S(=O)(=O)N1CCCCCC1	Pf growth 96h 4.7µM, HCV inh 5µM, Pf growth 48h inconclusive (no result: NS1 inh)
COc1cccc(-c2cc(C(F)(F)F)nc(-n3cncn3)n2)c1	Pf growth 96h inconclusive
Cc1cc(=O)oc2c3c(cc(OCC(=O)N[C@@H](C)C(=O)O)c12)OC(C)(C)CC3	none
O=C(O)/C=C\C(=O)Nc1cccc2c1-c1ccccc1C2=O	none (no result: Pf growth 96h, HCV inh, Pf growth 48h, SARS PLP yeast, AMA1 RON2 block)
COc1ccc([N+](=O)[O-])cc1NC(=O)Cc1ccc(Cl)cc1	Pf growth 96h 10µM, HCV inh 8.9µM
COC(=O)c1c(NC(=O)c2ccc(C)o2)sc2c1CCCCC2	HCV inh 11µM
NC(=O)c1cccc(-c2cnc(N)c(C(=O)c3cccnc3)n2)c1	HCV inh inconclusive (no result: Pf growth 96h, NS1 inh, Pf growth 48h, SARS PLP yeast)
Cn1c(=O)c2c(ncn2CCO)n(C)c1=O	Pf growth 96h 4.3µM
CCOC(=O)N1CCN(S(=O)(=O)c2cc([N+](=O)[O-])c(C)cc2C)CC1	none
O=C(NCCCN1CCCC1=O)c1cccc(S(=O)(=O)Nc2ccc(Br)cc2)c1	Pf growth 96h inconclusive, Pf growth 48h inconclusive (no result: NS1 inh)
CCN(C(=O)C1CCN(c2nc(-c3ccc(OC)cc3)no2)CC1)c1ccc(OC)cc1	HCV inh 8.9µM, Pf growth 48h 9.3µM
COC(=O)[C@]1(Cc2ccccc2)N[C@H](c2ccc(-c3cccc(Cl)c3)cc2)[C@@H]2C(=O)N(C)C(=O)[C@@H]21	Pf growth 96h 5.2µM, HCV inh inconclusive, Pf growth 48h 13µM (no result: NS1 inh)
CCCNC(=O)NC(=O)CSc1nc2ccccc2c(=O)n1Cc1ccncc1	Pf growth 96h 13.1µM, Pf growth 48h inconclusive
CC1CCN(CCCNC(=O)c2ccc3c(Cl)c4c(nc3c2)CCCC4)CC1	Pf growth 96h inconclusive, HCV inh 8.9µM, Pf growth 48h 13µM
O=[N+]([O-])c1cnccc1Nc1cccc(F)c1	HCV inh inconclusive
O=C(O)C1(c2ccccc2)CCN(S(=O)(=O)c2ccc(Br)cc2)CC1	Pf growth 96h inconclusive
COc1ccccc1NC(=O)COC(=O)C1=NN(c2ccccc2)C(=O)CC1	none (no result: Pf growth 96h, NS1 inh, Pf growth 48h)
Cc1ccc(S(=O)(=O)NCc2ccc(C(=O)N3CCN(c4ccc([N+](=O)[O-])cc4)CC3)cc2)cc1	HCV inh 3.98µM, Pf growth 48h inconclusive
CC1CCN(c2c(NCc3ccc(C(=O)N(C)C4CCCCC4)cc3)c(=O)c2=O)CC1	Pf growth 48h 8.28µM
Cc1ccc(C)c(NC(=O)CN(C)C(=O)c2cc3ccccc3o2)c1	Pf growth 96h 3.3µM, Pf growth 48h 2.3µM (no result: NS1 inh)
N#Cc1nc(-c2ccc(OCc3ccc(Cl)cc3)cc2)oc1N1CCC(C(N)=O)CC1	HCV inh inconclusive (no result: Pf growth 48h)
O=C(Cn1c(=O)oc2cc(S(=O)(=O)N3CCCC3)ccc21)N1CCCC1	none (no result: Pf growth 48h)
CCCN(C(=O)CCSc1ccc(F)cc1)c1c(N)n(Cc2ccccc2)c(=O)[nH]c1=O	Pf growth 96h 4.7µM, Pf growth 48h 12µM
O=C(NCc1ccccc1CN1CCCC1)c1ccc(S(=O)(=O)Nc2ccccc2)cc1	none (no result: Pf growth 96h, NS1 inh, HCV inh, Pf growth 48h, SARS PLP yeast)
COc1ccc(NC(=S)N(CCN(C)C)C(C)c2ccco2)cc1Cl (configuration not stated)	Pf growth 96h 10.4µM, HCV inh inconclusive
COc1ccccc1-c1nnc(-c2ccc(N3CCOCC3)cc2)o1	Pf growth 96h 1.7µM, Pf growth 48h inconclusive
O=C(O)CC1NCCc2ccccc21 (configuration not stated)	none
Cc1ccc(COC(=O)c2cc(S(=O)(=O)N3CCOCC3)ccc2C)cc1	Pf growth 96h 13µM, HCV inh inconclusive, Pf growth 48h 9.3µM (no result: NS1 inh)
COc1cc(C(=O)O[C@H]2C/C(C)=C/CC[C@@]3(C)O[C@@H]3[C@H](O)[C@@H]2C(C)C)cc(OC)c1OC	Pf growth 96h inconclusive, HCV inh inconclusive, Pf growth 48h inconclusive
